According to PubChem BioAssay AID1159580 (chemical genetic matrix, 2015):
Among all 5,500 compounds or so, about 2,000 (36%) were called active. About 18% were inconclusive and are not listed. No stated cut-off is given here; in the data, active means normalized growth mostly below about 0.91 (no sharp cut-off); inconclusive means no clear call, values can overlap the other calls; inactive means mostly above about 0.92. The list shows a part of the results.

Test: chemical genetic growth profiling, strain panel (AID 1159580);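 further: tested at 20 µM; growth read once vehicle control cultures reached saturation at 30 °C; 1 = growth at the plate median or of vehicle wells; lower values mean less growth of the strain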
Settings: S. cerevisiae deletion strains, growth OD

Measured: normalized growth

Cc1ncc(CSSCc2cnc(C)c(O)c2CO)c(CO)c1O
inactive: locus YHR030C, strain SLT2, hits give low values 1.01 | locus YHR079C, strain IRE1, hits give low values 1.01 | locus YJL095W, strain BCK1, hits give low values 0.995 | locus YJR066W, strain TOR1, hits give low values 0.945 | locus YLR113W, strain HOG1, hits give low values 0.983 | locus YNL183C, strain NPR1, hits give low values 0.948 | locus YOR231W, strain MKK1, hits give low values 1.01 | locus YPL256C, strain CLN2, hits give low values 1.01
